# Experimental data reported in publication PMC5540273 (PLoS ONE, 2017).
# Columns and labels:
# Details in all cases: concentration: 1 μM, replicates: in singlicate; n = 1
# FGR = tested on: FGR
# FLT1 = tested on: FLT1
# FLT3-autoinhibited = tested on: FLT3-autoinhibited
# FLT3 = tested on: FLT3
# FLT4 = tested on: FLT4
# FRK = tested on: FRK
# FYN = tested on: FYN
# GAK = tested on: GAK
# GCN2(Kin.Dom.2,S808G) = tested on: T1, GCN2(Kin.Dom.2,S808G)
# T1 construct: gene EIF2AK4
# GRK1 = tested on: GRK1
# 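Also: KINOMEscan kinase panel screen.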
SMILES,%Inh (FGR) [%],%Inh (FLT1) [%],%Inh (FLT3-autoinhibited) [%],%Inh (FLT3) [%],%Inh (FLT4) [%],%Inh (FRK) [%],%Inh (FYN) [%],%Inh (GAK) [%],"%Inh (GCN2(Kin.Dom.2,S808G)) [%]",%Inh (GRK1) [%]
CCC(=O)c1c(-c2ccccc2)c2cc(Cl)ccc2c(=O)n1Cc1cc(S(C)(=O)=O)n(CCC(C)(C)O)n1,11,29,2,0,15,13,10,8,0,8
COc1cc2ncn(-c3cc(OCc4ccncc4Br)c(C(N)=O)s3)c2cc1OC [GW854278],20,0,22,26,68,8,0,58,0,0
O=C(Nc1n[nH]c2nc(-c3ccccc3)c(Br)cc12)C1CC1 [SB-708998],8,25,8,1,26,0,26,11,0,0
COc1cc2ncn(-c3cc(OCc4ccc(S(C)(=O)=O)cc4)c(C(N)=O)s3)c2cc1OC [GW869979],0,0,14,4,15,0,0,7,0,10
Nc1nc(N)c2nc(-c3ccccc3)[nH]c2n1 [SKF-12778],30,18,7,8,22,8,0,30,23,5
Cc1nc(N(C)[C@H]2CN(C(=O)CC#N)CC[C@H]2C)c2cc[nH]c2n1,6,0,0,5,15,0,2,0,0,0
COc1ccc(-n2cnc3c(N)ncnc32)cc1 [SKF-97236],0,24,34,83,22,0,25,27,0,0
Cc1nnc(-c2ccc3ncn(-c4ccc(S(C)=O)cc4)c3c2)o1 (centres unmarked),18,8,0,8,0,0,8,2,19,11
Nc1ncnc2c1ncn2-c1ccc(Cl)cc1 [AH2635],18,39,1,46,9,0,12,7,0,0
Nc1nccc2scc(-c3ccc4c(c3)CCN4C(=O)Cc3ccccc3)c12 [GSK2576924],22,22,3,0,21,0,33,0,0,4
CCC(=O)c1c(-c2ccccc2)c2cc(Cl)ccc2c(=O)n1Cc1cc(C(=O)NC2CC2)n(C)n1,20,0,0,0,1,8,0,1,0,0
O=C(NCCNc1ccnc(Nc2ccc(F)cc2)n1)Nc1ccc2c(c1)OCO2 [GSK1379882],0,0,12,0,9,0,34,14,0,0
OCCCNc1nccc(-c2c(-c3cccc(C(F)(F)F)c3)nn3cc(C(F)(F)F)ccc23)n1 [GW630813],16,24,0,0,12,0,0,8,0,100
COc1ccc(-c2cc3c(C)nc(N)nc3n([C@H]3CC[C@H](OCCO)CC3)c2=O)cn1,14,11,0,0,0,0,0,0,0,0
CCCC(=O)Nc1n[nH]c2ncc(-c3cccc4ccccc34)cc12 [SB-642057],10,10,5,0,1,0,42,0,0,0
COc1cc(Nc2ccnc3ccc(C(F)(F)F)cc23)cc(OC)c1OC [GW577382],30,9,0,0,3,19,30,86,9,17
COc1cc(OC)cc(-c2cc3cnc(N)nc3nc2NC(=O)NC(C)(C)C)c1,0,38,0,0,73,0,1,0,3,13
COc1cccc(C2=C(Nc3cccc(C(=O)O)c3)C(=O)NC2=O)c1 [SB-390770],14,13,5,0,25,2,29,21,0,14

SMILES,%Inh (FGR) [%],%Inh (FLT1) [%],%Inh (FLT3-autoinhibited) [%],%Inh (FLT3) [%],%Inh (FLT4) [%],%Inh (FRK) [%],%Inh (FYN) [%],%Inh (GAK) [%],"%Inh (GCN2(Kin.Dom.2,S808G)) [%]",%Inh (GRK1) [%]
FC(F)(F)c1ccc(-c2ncn(CCCN3CCOCC3)c2-c2ccncc2)cc1 [SB-217780],11,22,23,14,2,12,10,0,8,12
Cc1nnc(-c2ccc(C)c(-c3ccc(C(=O)O)cc3)c2)o1 [GW608005],12,20,4,0,12,0,10,5,0,0
COC(=O)c1c(-c2ccccc2)c2cc(C)ccc2c(=O)n1Cc1ccccc1,2,0,13,0,0,0,0,0,0,0
Nc1ncnc2c1ncn2-c1cccc(F)c1 [SKF-97560],0,22,35,47,19,0,0,1,0,10
Cc1c(Cn2c(C)nn3c(=O)cc(N4CCO[C@H](C)C4)nc23)cccc1C(F)(F)F [GSK2373690],0,22,0,0,0,35,14,52,3,0
CCC(=O)c1c(-c2ccccc2)c2cc(Cl)ccc2c(=O)n1Cc1cc(S(C)(=O)=O)n(CC(F)F)n1,0,0,0,0,0,0,0,0,0,12
Nc1n[nH]c2nnc(-c3ccccc3)c(-c3ccccc3)c12 [GW554060],7,20,0,8,0,5,2,1,8,0
O=c1cc(N2CCOCC2)nc2n(Cc3ccc(F)c(Cl)c3)ccn12 [GSK2297099],25,10,2,0,0,0,56,1,2,0
COc1cc2ncn(-c3cc(OCc4ccncc4)c(C(N)=O)s3)c2cc1OC [GSK336313],28,19,0,0,17,0,35,17,0,0
CN1C(=O)C(Nc2cc(Cl)c(O)c(Cl)c2)=C(c2ccc(Cl)cc2)C1=O [SB-404321],0,0,0,0,0,0,0,0,6,0
Cc1cccc(-c2cc(-c3c[nH]nc3-c3ccccn3)ccn2)c1 [GW679395],36,13,0,0,0,15,16,82,0,3
CCc1ccc(-c2ccc3c(c2)-c2nn(C)cc2S(=O)(=O)N3C)cc1,0,0,0,30,0,0,5,0,9,12
CC(C)(C)c1ccc(C(=O)Nc2cn3cc(-c4ccccc4)ccc3n2)cc1,0,0,0,35,0,10,0,0,8,25
COc1cc2ncn(-c3cc(OCCCc4ccccc4)c(C(N)=O)s3)c2cc1OC [GSK205189],21,23,0,5,0,0,24,66,0,5
Cc1ccc(-c2ccc3c(ccc4sc5c(c43)NC[C@@H](C)N=C5N(C)C)n2)cn1,1,1,0,0,0,0,0,0,0,0
O=C(Nc1n[nH]c2nc(-c3ccccc3)c(Cl)cc12)C1CC1 [SB-734909],13,9,16,2,0,0,0,0,0,37
CCS(=O)c1ccc(-c2coc3ccc(-c4nnc(C)o4)cc23)cc1 (centres unmarked),0,0,0,0,0,5,0,0,0,5
